Experimental data reported in ChEMBL document CHEMBL4513141, “CO-ADD screening of NIH (USA) - Clinical Collection” (2021).
Entries with a potency or affinity are not part of this list. Square brackets hold non-standard residues; d marks the D form. Peptide text beside a SMILES is read from it. pGlu = O=C1CC[C@@H](C(=O)O)N1; Thz = O=C(O)[C@@H]1CSCN1

Tested on: Klebsiella pneumoniae
Details: Concentration 20 uM; ASSAY_TEST Inhibition of Bacterial Growth; detection method Absorption (OD600); MEDIA CAMHB; plate type 384well; NBS; CORNING #3640; time 18 hr

Compound	Inhibition
CCC(=O)O[C@]1(C(=O)CCl)[C@@H](C)C[C@H]2[C@@H]3CCC4=CC(=O)C=C[C@]4(C)[C@@]3(F)[C@@H](O)C[C@@]21C [CLOBETASOL PROPIONATE]	-2.85%
O=C1CC[C@@H](C(=O)N2CSC[C@H]2C(=O)O)N1 [PIDOTIMOD] ([pGlu]-[Thz]-OH)	9.73%
CCN(CC)CCOC(=O)c1ccc(N)cc1.Cl [PROCAINE HYDROCHLORIDE]	12%
Cc1nc(=O)c2cc(CN(C)c3ccc(C(=O)N[C@@H](CCC(=O)O)C(=O)O)s3)ccc2[nH]1 [RALTITREXED]	9.17%
Cc1ccc(C)c(OCCCC(C)(C)C(=O)O)c1 [GEMFIBROZIL]	7.25%
CC1(C)O[C@@H]2C[C@H]3[C@@H]4C[C@H](F)C5=CC(=O)C=C[C@]5(C)[C@H]4[C@@H](O)C[C@]3(C)[C@]2(C(=O)CO)O1 [FLUNISOLIDE]	10.74%
Cc1cccc(C)c1NC(=O)C(C)N (stereo unspecified) [TOCAINIDE]	13.74%
O=C1c2c(O)cc(O)cc2O[C@H](c2ccc(O)c(O)c2)[C@@H]1O	9.75%
OCc1cc(C(O)CNCCCCCCOCCCCc2ccccc2)ccc1O (stereo unspecified) [SALMETEROL]	16.35%
O=C([O-])c1cc(=O)c2c(OCC(O)COc3cccc4oc(C(=O)[O-])cc(=O)c34)cccc2o1.[Na+].[Na+] [CROMOLYN SODIUM]	6.64%
Nc1ccn([C@@H]2CS[C@H](CO)O2)c(=O)n1 [LAMIVUDINE]	20.65%
